Laboratory results as given in PubChem BioAssay AID651780 (The Scripps Research Institute Molecular Screening Center, 2012).
Among all 2,400 compounds or so, about 1,800 (75%) were called active. No stated cut-off is given here; in the data, active means inhibition above about 22%; inactive means the rest. The set was probably picked from earlier hits. The list is a sample of the results.

assay: calcium response inhibition in counter-screen line – cell-based, fluorescence, counter-screen for hTAAR1 antagonist project (AID 651780); conditions: counterscreen cell line, antagonist mode, at 3 µM, hits give high values;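 further: CHO-Ga16 host cells stimulated with ATP at an EC80 level; 0% = agonist EC80 plus vehicle and 100% = vehicle without agonist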

SMILES	inhibition
COc1ccc(C2=NOC(Cn3nc(C(=O)NCc4ccc5c(c4)OCO5)cc3-c3ccccc3)C2)cc1 (centres undefined)	34.1% (active)
COc1ccc(C(=O)Nc2cccc(NC(=O)c3ccc(OC)cc3OC)n2)c(OC)c1	22.6% (active)
C=CCC[C@@H](Cc1ccc(F)cc1)C(=O)O[C@H](CNC(=O)[C@H](CC=C)CC(=O)N(CCO)Cc1ccccc1)c1ccccc1	39.2% (active)
COc1ccc(S(=O)(=O)N(CC(=O)NCc2ccco2)c2ccc(F)cc2)cc1	19.3% (inactive)
COc1ccc(C(=O)Oc2ccc(-c3nnco3)cc2)cc1S(=O)(=O)N1CCOCC1	25.1% (active)
COc1ccc(-c2cc(C(=O)N(C)CC(=O)Nc3ccccc3Cl)c3ccccc3n2)cc1OC	27.4% (active)
Cc1cccc(NC(=O)c2ccc(COc3ccccc3[N+](=O)[O-])o2)n1	15.8% (inactive)
O=C(Nc1ccc(-c2nnc(-c3ccccc3)o2)cc1)c1ccc(Br)o1	16% (inactive)
Cc1ccccc1NC(=O)Cc1nc(COC(=O)C(C)(C)Oc2ccc(Cl)cc2)cs1	33.4% (active)
CCN=C1SC(CC(=O)Nc2ccc(C)cc2)C(=O)N1CC (centres undefined)	29.4% (active)
COc1ccc2[nH]c(=O)c(CN(Cc3cccnc3)S(=O)(=O)c3ccccc3F)cc2c1	34.9% (active)
COc1ccc(CCNC(=O)c2ccc(CS(=O)(=O)c3ccc(Br)cc3)o2)cc1OC	35% (active)
O=C(NCCN1CCOCC1)c1ccc(/C=C2\Sc3ccccc3N(Cc3ccc(F)cc3)C2=O)cc1	35.2% (active)
Cn1c(C(=O)NCCc2ccsc2)cc2c(=O)n(C)c3ccccc3c21	27.8% (active)
COC(=O)Cc1nnn2c1[C@H](C)[C@H](c1ccccc1[N+](=O)[O-])OCC2	5.35% (inactive)
CC(C)Oc1cc(F)ccc1-c1cc(C(=O)Nc2ccc(F)cc2)[nH]n1	26.3% (active)
CCOC(=O)C1=C(NC(=S)NC(=O)c2ccccc2)c2ccccc2CC1(C)C	24.8% (active)
Cc1ccc(-n2c(C)cc(/C=N\NC(=O)CC(=O)NC(C)C)c2C)cc1	7.15% (inactive)
C[C@H](O)[C@@H]1C(=O)N2CCc3c([nH]c4c(-c5ccc6c(c5)OCO6)cccc34)[C@@H]2C[C@@H]1N(C)C(=O)c1ccco1	35.2% (active)
Clc1ccc(Nc2ncnc3c2nnn3Cc2ccccc2)cc1	9.4% (inactive)
O=S1(=O)c2c(cccc2N2CCCCC2)O[C@H](COCc2ccccc2)CN1C1CC1	32.5% (active)
Cn1c2ccccc2c(=O)c2c(=O)n(Cc3ccco3)c(COc3ccccc3)nc21	21.8% (active)
COc1cc(/C=C2/C(=O)ON=C2C)ccc1OCc1ccccc1F	57.1% (active)
O=C(NCCN1C(=O)S/C(=C\c2cccnc2)C1=O)c1ccc(S(=O)(=O)N2CCCC2)cc1	13% (inactive)
O=C(Oc1ccc(-c2nnco2)cc1)c1ccc(F)c(S(=O)(=O)N2CCOCC2)c1	32.8% (active)
COc1ccc(C(=O)Nc2ccccc2C(=O)N/N=C/c2ccc(O)c(OC)c2)cc1	38.3% (active)
O=C(OCC(=O)N(CCc1ccccc1)Cc1ccccc1)c1ccccc1[N+](=O)[O-]	33.2% (active)

SMILES	inhibition
CCOc1ccc(N2CC(C(=O)N/N=C/c3sccc3C)CC2=O)cc1 (centres undefined)	10.5% (inactive)
O=C(CCc1ccccc1)Nc1cccc(-c2nnc(-c3ccco3)o2)c1	25.8% (active)
C=CCC[C@H](Cc1ccc(F)cc1)C(=O)OC[C@H](C)NC(=O)[C@H](CC=C)CC(=O)N(CCO)Cc1ccccc1	27.6% (active)
COC(=O)Cc1nnn2c1[C@H](C)[C@H](c1ccccc1Br)OCC2	0.66% (inactive)
COc1ccc(CCNC2=C(Cl)C(=O)N(Cc3ccccc3)C2=O)cc1OC	31.3% (active)
COC(=O)[C@@]1(Sc2ccc(C)cc2)CC(=O)N(c2cccc(SC)c2)[C@@H]1c1ccccc1	21.8% (active)
C=CCn1c(SCc2cccc(F)c2)nc2cc(C(=O)N3CCC(C(N)=O)CC3)ccc2c1=O	25.6% (active)
Cc1ccc2c(c1)N(CC(=O)NCCc1ccc(Cl)cc1)C(=O)c1cccnc1O2	22.1% (active)
CCCCNc1c(-c2cccc(Sc3ccc(OC)cc3)c2)nc2ccccn12	42.4% (active)
O=C(NCc1ccc2c(c1)OCO2)c1c(-c2ccsc2)sc2ccccc12	21.1% (inactive)
CCOC(=O)C1C(c2ccc(OC)c(OC)c2)c2c([nH][nH]c2=O)CC1(C)O (centres undefined)	25.2% (active)
COc1ccc(Cl)cc1NC(=O)CCS(=O)(=O)c1cc2c(cc1C)NC(=O)CO2	23.5% (active)
CC(=O)Nc1ccc(NC(=O)COC(=O)C2CCC(C(C)(C)C)CC2)cc1 (centres undefined)	24.5% (active)
O=C(N/N=C/c1ccc(Cl)c(Cl)c1)c1ccc2nc[nH]c2c1	27.9% (active)
CCNS(=O)(=O)c1ccc(CCC(=O)N2CCN(c3cc(Cl)ccc3C)CC2)cc1	37.1% (active)
CNC(=O)c1ccsc1NC(=O)c1ccc(S(=O)(=O)N2CCc3ccccc32)cc1	32.3% (active)
Cc1ccc2cccc(OCCCOc3ccccc3CO)c2n1	20.3% (inactive)
O=C(N/N=C/c1ccc(OC(=O)c2ccccc2Cl)cc1)c1ccc(O)cc1	36.3% (active)
COc1ccc(-c2cc(C(=O)N(C)Cc3ccc(OC)c(OC)c3OC)c3ccccc3n2)cc1OC	30.9% (active)
O=C(NCC1CCCO1)c1cc2c([nH]c3ccccc32)c(-c2ccc(F)cc2)n1 (centres undefined)	30.9% (active)
OC(c1ccccc1)(c1ccccc1)C1CCN(CCCOc2ccc(-c3ccsc3)cc2)CC1	40.2% (active)
COc1ccc(CCNC(=O)C(=O)NCC2OCCN2S(=O)(=O)c2ccc(OC)c(C)c2)cc1 (centres undefined)	23.7% (active)
CCOc1cc(/C=N/NC(=O)c2cc(-c3ccccc3)nc3ccccc23)ccc1O	19% (inactive)
CC(=O)N1CCN(C(=O)c2cc(-c3ccc(Cl)s3)nc3ccccc23)CC1	26.1% (active)
O=C1c2ccccc2C(=O)N1CCC#Cc1ccc2cc(C3(O)CCCCC3)oc(=O)c2c1	44% (active)
NNC(=O)CNC(c1ccccc1)c1cc(Cl)ccc1NC(=O)c1ccccc1 (centres undefined)	22.9% (active)
COc1ccc(-c2cc(C(=O)Nc3ccccc3O)c3ccccc3n2)cc1	32.2% (active)
